Measurements: PubChem BioAssay AID1159580 (chemical genetic matrix, 2015)
Screen size: about 5,500 compounds; about 2,000 (36%) were called active. About 18% were inconclusive and are not listed. No stated cut-off is given here; in the data, active means normalized growth mostly below about 0.91 (no sharp cut-off); inconclusive means no clear call, values can overlap the other calls; inactive means mostly above about 0.92. The list shows a part of the results.

Assay: chemical genetic growth profiling, strain panel (AID 1159580);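 further: tested at 20 µM; growth read once vehicle control cultures reached saturation at 30 °C; 1 = growth at the plate median or of vehicle wells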
Details: S. cerevisiae deletion strains, growth OD
[1] = locus YAL013W, strain DEP1, stronger effect = lower value
[2] = locus YAL040C, strain CLN3, stronger effect = lower value
[3] = locus YCL061C, strain MRC1 (second series), stronger effect = lower value
[4] = locus YDR363W, strain ESC2, stronger effect = lower value
[5] = locus YER002W, strain NOP16, stronger effect = lower value
[6] = locus YMR263W, strain SAP30, stronger effect = lower value
[7] = locus YMR307W, strain GAS1, stronger effect = lower value
[8] = locus YNL153C, strain GIM3, stronger effect = lower value
[9] = locus YNL175C, strain NOP13, stronger effect = lower value
[10] = locus YNL197C, strain WHI3, stronger effect = lower value
[11] = locus YNL224C, strain SQS1, stronger effect = lower value
[12] = locus YNL322C, strain KRE1, stronger effect = lower value
[13] = locus YOR083W, strain WHI5 (second series), stronger effect = lower value
[14] = locus YPL055C, strain LGE1, stronger effect = lower value
[15] = locus YPL241C, strain CIN2, stronger effect = lower value
[16] = locus YDR150W, strain NUM1, stronger effect = lower value
[17] = locus YGR078C, strain PAC10, stronger effect = lower value

Measured: normalized growth

NCC1(CC(=O)O)CCCCC1
inactive: [1] 1 | [2] 0.991 | [3] 1.01 | [4] 0.995 | [5] 1.01 | [6] 0.999 | [7] 0.99 | [8] 1.02 | [9] 1.01 | [10] 1.01 | [11] 1.02 | [12] 0.998 | [13] 0.977 | [14] 0.999

C[N+]1(C)C2CCC1CC(OC(=O)c1c[nH]c3ccccc13)C2 (stereo not drawn)
inactive: [1] 1.02 | [2] 1.06 | [3] 0.996 | [4] 1 | [5] 0.974 | [6] 0.997 | [7] 1.01 | [9] 0.973 | [10] 1.01 | [11] 1.02 | [12] 1 | [13] 0.978 | [14] 1 | [15] 1

CSC(=N)N
inactive: [2] 0.992 | [3] 1.01 | [16] 1.01 | [4] 1.02 | [5] 0.984 | [17] 1.01 | [7] 1.01 | [8] 1.01 | [9] 1.01 | [10] 1 | [11] 1 | [13] 1.01 | [15] 1.01

CN(C)CCCCSC(=N)N
inactive: [1] 1.04 | [2] 0.998 | [3] 1.02 | [16] 1.01 | [4] 1.02 | [5] 0.985 | locus YJR075W, strain HOC1, stronger effect = lower value 1.04 | [7] 1.01 | locus YNL128W, strain TEP1, stronger effect = lower value 0.999 | [9] 0.995 | [10] 0.992 | [11] 1 | [13] 1.01

CCSC(=N)N
active: [2] 1.12 [resistant] | [14] 1.17 [resistant]
inactive: locus YAL021C, strain ccr4, stronger effect = lower value 1.03 | locus YAL026C, strain drs2, stronger effect = lower value 1.01 | locus YAL030W, strain snc1, stronger effect = lower value 1.01 | locus YBL061C, strain skt5, stronger effect = lower value 1.02 | locus YBR009C, strain hhf1, stronger effect = lower value 1.01 | locus YBR023C, strain chs3, stronger effect = lower value 1.02 | locus YBR171W, strain sec66, stronger effect = lower value 1.02 | locus YBR231C, strain swc5, stronger effect = lower value 1.01 | locus YBR279W, strain paf1, stronger effect = lower value 1.01 | locus YCL011C, strain gbp2, stronger effect = lower value 1.02 | locus YCL016C, strain dcc1, stronger effect = lower value 1.01 | [3] 1 | locus YCL061C, strain MRC1, stronger effect = lower value 1.01 | locus YCL069W, strain vba3, stronger effect = lower value 1.01 | locus YCR088W, strain abp1, stronger effect = lower value 1.02 | locus YDL005C, strain med2, stronger effect = lower value 1.03 | locus YDL040C, strain nat1, stronger effect = lower value 1.02 | locus YDR001C, strain nth1, stronger effect = lower value 1.01 | locus YDR069C, strain doa4, stronger effect = lower value 1.01 | locus YDR137W, strain rgp1, stronger effect = lower value 1.01 | [16] 1.01 | locus YDR159W, strain sac3, stronger effect = lower value 1.05 | locus YDR195W, strain ref2 1.01 | locus YDR297W, strain sur2, stronger effect = lower value 1.02 | locus YDR334W, strain swr1, stronger effect = lower value 1.01 | locus YDR335W, strain msn5, stronger effect = lower value 1.02 | [4] 1.01 | locus YDR392W, strain spt3, stronger effect = lower value 0.975 | locus YEL003W, strain gim4, stronger effect = lower value 1.01 | locus YEL037C, strain rad23, stronger effect = lower value 1.01 | locus YEL061C, strain CIN8 (second series), stronger effect = lower value 1.01 | [5] 0.999 | locus YER015W, strain faa2, stronger effect = lower value 1.01 | locus YER016W, strain bim1, stronger effect = lower value 1.02 | locus YER111C, strain swi4, stronger effect = lower value 1.02 | locus YER155C, strain BEM2 (second series), stronger effect = lower value 1.05 | locus YFR010W, strain ubp6, stronger effect = lower value 1.01 | locus YGL167C, strain pmr1, stronger effect = lower value 1.03 | locus YGL173C, strain kem1, stronger effect = lower value 1.01 | locus YGL227W, strain vid30, stronger effect = lower value 1.02 | locus YGL240W, strain doc1, stronger effect = lower value 1.02 | locus YGL253W, strain hxk2, stronger effect = lower value 1.02 | [17] 1.02 | locus YGR229C, strain SMI1, stronger effect = lower value 1.04 | locus YHR013C, strain ard1, stronger effect = lower value 1 | locus YHR027C, strain rpn1, stronger effect = lower value 1.02 | locus YHR142W, strain chs7, stronger effect = lower value 1.03 | locus YJL092W, strain hpr5, stronger effect = lower value 1.01 | locus YJL095W, strain BCK1 (second series), stronger effect = lower value 1.01 | locus YJL115W, strain asf1, stronger effect = lower value 1.02 | locus YJL129C, strain trk1, stronger effect = lower value 1.04 | locus YJL154C, strain vps35, stronger effect = lower value 1.01 | locus YJL164C, strain tpk1, stronger effect = lower value 1.01 | locus YJL166W, strain qcr8, stronger effect = lower value 1.02 | locus YJL187C, strain SWE1, stronger effect = lower value 1.01 | locus YKL160W, strain elf1, stronger effect = lower value 1.02 | locus YKR026C, strain gcn3, stronger effect = lower value 1.01 | locus YKR091W, strain srl3, stronger effect = lower value 1.01 | locus YLL001W, strain dnm1, stronger effect = lower value 1.02 | locus YLL026W, stronger effect = lower value 1.01 | locus YLL041C, strain sdh2, stronger effect = lower value 1.02 | locus YLR027C, strain aat2, stronger effect = lower value 1.01 | locus YLR221C, strain rsa3, stronger effect = lower value 1.01 | locus YLR258W, strain gsy2, stronger effect = lower value 1.01 | locus YLR262C, strain YPT6 (second series), stronger effect = lower value 1.02 | locus YLR320W, strain mms22, stronger effect = lower value 1.03 | locus YLR342W, strain FKS1, stronger effect = lower value 1.02 | locus YLR357W, strain rsc2, stronger effect = lower value 1.01 | locus YLR370C, strain arc18, stronger effect = lower value 1.02 | locus YLR384C, strain iki3, stronger effect = lower value 1.02 | locus YML120C, strain ndi1, stronger effect = lower value 1.01 | locus YMR058W, strain fet3, stronger effect = lower value 1.02 | locus YMR125W, strain sto1, stronger effect = lower value 1.01 | locus YMR129W, stronger effect = lower value 1.02 | locus YMR205C, strain PFK2, stronger effect = lower value 0.998 | locus YMR231W, strain pep5, stronger effect = lower value 1.01 | [6] 1.01 | [7] 1.03 | locus YNL071W, strain lat1, stronger effect = lower value 1.02 | [8] 1.03 | [9] 0.988 | [10] 0.992 | locus YNL209W, strain ssb2, stronger effect = lower value 1.01 | [11] 1.01 | locus YNL248C, strain rpa49, stronger effect = lower value 1.02 | locus YNL322C, strain KRE1 (second series), stronger effect = lower value 1.02 | [12] 1.01 | locus YNR049C, strain mso1, stronger effect = lower value 1.01 | locus YOR001W, strain rrp6, stronger effect = lower value 1.02 | locus YOR070C, strain gyp1, stronger effect = lower value 1.01 | locus YOR080W, strain dia2, stronger effect = lower value 1.03 | [13] 0.995 | locus YOR083W, strain WHI5, stronger effect = lower value 1.03 | locus YOR106W, strain vam3, stronger effect = lower value 1.04 | locus YOR265W, strain rbl2, stronger effect = lower value 1.01 | locus YOR270C, strain vph1, stronger effect = lower value 1.07 | locus YOR290C, strain snf2, stronger effect = lower value 0.96 | locus YPL051W, strain arl3, stronger effect = lower value 1.02 | locus YPL078C, strain atp4, stronger effect = lower value 1.02 | locus YPL106C, strain sse1, stronger effect = lower value 1.04 | locus YPL240C, strain hsp82, stronger effect = lower value 1.02

COc1ccc(NC(=O)O/N=C(/N)c2ccc(Oc3c(Cl)cncc3Cl)cc2)cc1
active: locus YER123W, strain YCK3, stronger effect = lower value 0.575 | locus YFR019W, strain FAB1, stronger effect = lower value 0.527 | locus YHR030C, strain SLT2, stronger effect = lower value 0.71 | locus YJR066W, strain TOR1 (second series), stronger effect = lower value 0.572 | locus YLR113W, strain HOG1, stronger effect = lower value 0.604 | locus YPL256C, strain CLN2, stronger effect = lower value 0.676
inactive: locus YAR019C, strain CDC15, stronger effect = lower value 0.966 | locus YBL105C, strain PKC1, stronger effect = lower value 0.974 | locus YBR135W, strain CKS1, stronger effect = lower value 0.975 | locus YBR136W, strain MEC1, stronger effect = lower value 0.982 | locus YBR160W, strain CDC28, stronger effect = lower value 0.976 | locus YDL017W, strain CDC7, stronger effect = lower value 0.98 | locus YDL028C, strain MPS1, stronger effect = lower value 0.987 | locus YDL101C, strain DUN1, stronger effect = lower value 0.969 | locus YDL108W, strain KIN28, stronger effect = lower value 0.99 | locus YDL132W, strain cdc53, stronger effect = lower value 0.966 | locus YDL214C, strain PRR2, stronger effect = lower value 0.825 | locus YDR052C, strain DBF4, stronger effect = lower value 0.986 | locus YDR054C, strain cdc34, stronger effect = lower value 0.959 | locus YDR226W, strain ADK1, stronger effect = lower value 0.965 | locus YDR477W, strain SNF1, stronger effect = lower value 0.758 | locus YER133W, strain GLC7, stronger effect = lower value 0.751 | locus YFL009W, strain cdc4, stronger effect = lower value 0.963 | locus YFL029C, strain CAK1, stronger effect = lower value 0.971 | locus YFR003C, strain YPI1, stronger effect = lower value 0.972 | locus YFR028C, strain CDC14, stronger effect = lower value 0.963 | locus YGR040W, strain KSS1, stronger effect = lower value 0.751 | locus YGR052W, strain FMP48, stronger effect = lower value 0.694 | locus YGR092W, strain DBF2, stronger effect = lower value 0.706 | locus YHR079C, strain IRE1, stronger effect = lower value 0.618 | locus YHR082C, strain KSP1, stronger effect = lower value 0.805 | locus YHR205W, strain SCH9, stronger effect = lower value 0.743 | locus YIL147C, strain SLN1, stronger effect = lower value 0.963 | locus YJL095W, strain BCK1, stronger effect = lower value 0.578 | locus YJL128C, strain PBS2, stronger effect = lower value 0.971 | locus YJL157C, strain FAR1, stronger effect = lower value 0.805 | locus YJR016C, strain ILV3, stronger effect = lower value 0.975 | locus YJR066W, strain TOR1, stronger effect = lower value 0.69 | locus YKL048C, strain ELM1, stronger effect = lower value 0.95 | locus YKL067W, strain YNK1, stronger effect = lower value 0.866 | locus YKL101W, strain HSL1, stronger effect = lower value 0.881 | locus YKL193C, strain SDS22, stronger effect = lower value 0.97 | locus YKL203C, strain TOR2, stronger effect = lower value 0.806 | locus YLR133W, strain CKI1, stronger effect = lower value 0.825 | locus YLR403W, strain SFP1, stronger effect = lower value 0.756 | locus YML070W, strain DAK1, stronger effect = lower value 0.804 | locus YMR001C, strain CDC5, stronger effect = lower value 0.958 | locus YMR205C, strain PFK2 (second series), stronger effect = lower value 0.898 | locus YMR277W, strain FCP1, stronger effect = lower value 0.977 | locus YNL006W, strain LST8, stronger effect = lower value 0.981 | locus YNL020C, strain ARK1, stronger effect = lower value 0.856 | locus YNL161W, strain CBK1, stronger effect = lower value 0.962 | locus YNL183C, strain NPR1, stronger effect = lower value 0.593 | locus YNL207W, strain RIO2, stronger effect = lower value 0.957 | locus YNL222W, strain SSU72, stronger effect = lower value 0.965 | locus YNL307C, strain MCK1 (second series), stronger effect = lower value 0.745 | locus YOL078W, strain AVO1, stronger effect = lower value 0.973 | locus YOL136C, strain PFK27, stronger effect = lower value 0.793 | locus YOR061W, strain CKA2, stronger effect = lower value 0.87 | locus YOR119C, strain RIO1, stronger effect = lower value 0.781 | locus YOR231W, strain MKK1, stronger effect = lower value 0.661 | locus YOR329C, strain SCD5, stronger effect = lower value 0.971 | locus YPL031C, strain PHO85, stronger effect = lower value 0.726 | locus YPL153C, strain RAD53, stronger effect = lower value 0.728 | locus YPL204W, strain HRR25, stronger effect = lower value 0.676 | locus YPL209C, strain IPL1, stronger effect = lower value 0.963 | locus YPR025C, strain CCL1, stronger effect = lower value 0.965 | locus YPR106W, strain ISR1, stronger effect = lower value 0.98 | locus YPR111W, strain DBF20, stronger effect = lower value 1 | strain NNK1, stronger effect = lower value 1 | strain TSCII, stronger effect = lower value 0.975
